The supplement of paper PMC6555819

Tests used:
Assay in all cases: PBM binding z-score (relative to random genomic background probes); higher = stronger binding; sequences stand for … in GC…GCGATTGACAGCGTAGAATGAAGG
[1] = system: PPARg:RXRa DBDmut IVT, anti-RXR (DBD mutation: RXRa K156A/R161A, NR concentration 270 nM, RXRa partner concentration 90 nM)
Procedure, shortened: (§1)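 Scanned fluorescence from custom Agilent 4×180K protein-binding microarrays was regression-normalized. Binding z-scores use random background probes as reference. Ligand-free nuclear receptor dimers were incubated on the arrays for 1 h and detected with antibodies against each partner (one per run).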

[2] = system: PPARg:RXRa IVT, anti-PPARg (NR concentration 270 nM, RXRa partner concentration 90 nM)
Procedure, shortened: as §1

[3] = system: PPARg DBDmut:RXRa IVT, anti-PPARg (DBD mutation: PPARg1 K132A/R137A, NR concentration 270 nM, RXRa partner concentration 90 nM)
Procedure, shortened: as §1

[4] = system: PPARg DBDmut IVT, anti-PPARg (DBD mutation: PPARg1 K132A/R137A, NR concentration 270 nM)
Procedure, shortened: as §1

[5] = system: PPARg homodimer (NR concentration 180 nM)
Procedure, shortened: as §1

[6] = system: PXR:RXRa (NR concentration 270 nM, RXRa partner concentration 90 nM)
Procedure, shortened: as §1

[7] = system: PXR homodimer (NR concentration 270 nM)
Procedure, shortened: as §1

[8] = system: RARa:RXR (NR concentration 270 nM, RXRa partner concentration 90 nM)
Procedure, shortened: as §1

[9] = system: RARa homodimer (NR concentration 270 nM)
Procedure, shortened: as §1

[10] = system: RARb:RXRa (NR concentration 270 nM, RXRa partner concentration 90 nM)
Procedure, shortened: as §1

[11] = system: RARb homodimer (NR concentration 270 nM)
Procedure, shortened: as §1

[12] = system: RARg:RXRa (NR concentration 270 nM, RXRa partner concentration 90 nM)
Procedure, shortened: as §1

[13] = system: RARg homodimer (NR concentration 270 nM)
Procedure, shortened: as §1

[14] = system: RXRa DBDmut IVT, anti-RXR (DBD mutation: RXRa K156A/R161A, NR concentration 90 nM)
Procedure, shortened: as §1

[15] = system: RXRa homodimer (NR concentration 180 nM)
Procedure, shortened: as §1

[16] = system: THRa:RXRa (NR concentration 90 nM, RXRa partner concentration 90 nM)
Procedure, shortened: as §1

[17] = system: THRa homodimer (NR concentration 90 nM)
Procedure, shortened: as §1

[18] = system: VDR homodimer (NR concentration 270 nM)
Procedure, shortened: as §1

Row | Sequence | PBM binding z-score [1] | PBM binding z-score [2] | PBM binding z-score [3] | PBM binding z-score [4] | PBM binding z-score [5] | PBM binding z-score [6] | PBM binding z-score [7] | PBM binding z-score [8] | PBM binding z-score [9] | PBM binding z-score [10] | PBM binding z-score [11] | PBM binding z-score [12] | PBM binding z-score [13] | PBM binding z-score [14] | PBM binding z-score [15] | PBM binding z-score [16] | PBM binding z-score [17] | PBM binding z-score [18]
1 | TCTAGTTGGTCCCGGAGGTCACACACGACGGGTA | 1.7 | 1.82 | 0.461 | 1 | 2.76 | 4.18 | 1.4 | 4.64 | 1.21 | 3.41 | 3.79 | 3.99 | 3.7 | 0.937 | 4.39 | 3.59 | 3.02 | 2.67
2 | AGAATGAGGTTACCAAAGATCAGGGAAACGCTTG | 3.53 | 3.38 | 1.26 | 1.04 | 1.16 | 1.38 | 0.241 | 2.16 | -0.326 | 2.03 | 0.765 | 2.19 | 1.68 | 1.25 | 2.57 | 3.04 | 0.9 | 0.1
3 | AGAATGAGGTTATTAAGATCAGGCAATTGCGGTC | 2.95 | 2.56 | 0.272 | 0.448 | 0.366 | 1.2 | 0.322 | 1.47 | 0.167 | 1.33 | 0.685 | 1.05 | 0.712 | 1.89 | 1.65 | 2.22 | 0.632 | 1.24
4 | TCTTGTAGATCATTAGAGGTTAAGAAAGTGCGCT | 1.84 | 1.01 | 0.756 | 0.793 | 0.628 | 3.16 | 0.436 | 1.89 | 0.575 | 1.01 | 1.19 | 0.881 | 0.586 | 0.77 | 1.42 | 2.67 | -0.124 | 0.446
5 | CCTACTGGGCCATCAAGTCATTGATATCAACGTT | 3.82 | 3.91 | -0.107 | 0.228 | 0.653 | -0.138 | -0.334 | 0.32 | 0.00429 | 0.23 | 0.27 | 0.122 | 0.368 | 0.0115 | -0.103 | -0.116 | -0.0575 | -0.205
6 | AGAATGAAGTTATACGTAGATCAGGGAAGAAAGT | -0.998 | -0.385 | 1.2 | 0.896 | -0.353 | -0.161 | 0.326 | -0.215 | 0.239 | -0.131 | -0.451 | 0.0716 | 0.29 | -0.796 | -0.0486 | -0.563 | -0.66 | -0.183
7 | CCTAGCAGGCCAGGGTCACACAAGCATTTCGCTT | 0.592 | 1.47 | -0.955 | -1.08 | 1.19 | 3.43 | -0.631 | 4.06 | 0.145 | 2.9 | 2.98 | 3.72 | 2.62 | 0.238 | 4.27 | 3.45 | 1.54 | 1.18
